The source made the active and inactive calls.
What was measured:
[1] = target: Albumin (Bos taurus) (UniProt P02769); assay: bovine serum albumin binders on microarray, profiling panel, artefact control for SMM control protein annotation, biochemical, small-molecule microarray, Alexa647 label, 635/667 nm fluorescence (AID 1118); conditions: BSA-A647 binding, fluorescence 635 nm, higher = more signal;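 note: score merges 667 nm emission intensity and signal-to-noise per printed compound spot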
[2] = small-molecule microarray binders of probe aXIP, primary screen, biochemical, NeuroSMM set, 635/667 nm fluorescence (AID 1119); conditions: higher = more signal, called active from +8 up or from −8 down;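 note: probe is the protein aXip251-270 applied at 1 µg/mL to compound-printed slides; binding of probe to printed compounds measured as 667 nm fluorescence plus signal to noise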
[3] = small-molecule binders of probe aNOTCH3, primary screen, biochemical, small-molecule microarray, 635/667 nm fluorescence (AID 1120); conditions: higher = more signal;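 note: probe is a biotin-tagged antibody raised against NOTCH3 rather than NOTCH3 protein; score merges spot fluorescence near 667 nm with spot signal to noise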
[4] = small-molecule binders of probe aNOTCH2, primary screen, biochemical, small-molecule microarray, 635/667 nm fluorescence (AID 1121); conditions: higher = more signal;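 note: score merges feature fluorescence read at 667 nm with its signal to noise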
[5] = target: Carbonic anhydrase 2 (Homo sapiens) (UniProt P00918); assay: CAII small-molecule binders, profiling panel, biochemical, small-molecule microarray, Alexa647-labelled CAII (AID 1122); conditions: CAII-A647 binding fluorescence, higher = more signal
[6] = COS7 lysate on small-molecule microarray, probe aHis, 635 nm (AID 1123); conditions: COS7 cell lysate, fluorescence, higher = more signal;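 note: z-score combines 667nm fluorescence intensity with signal-to-noise per printed compound spot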
[7] = compound binding in COS7 lysate, probe aLAP1, primary screen, cell lysate, small-molecule microarray (AID 1124); conditions: probe aLAP1, fluorescence, higher = more signal;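 note: lysate comes from COS7 cells expressing LAP1 and is applied at 0.3 µg/mL; score merges spot fluorescence near 667 nm with signal-to-noise over triplicate slides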
[8] = test system: Sam68 (KHDRBS1); assay: Sam68 small-molecule binders, primary screen, biochemical, small-molecule microarray, 635 nm fluorescence (AID 1125); conditions: small-molecule microarray binding, higher = more signal;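 note: score merges 667 nm channel intensity with signal to noise over triplicate slides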
[9] = test system: Chordin-like protein 2 (CHRDL2); assay: CHRDL2 small-molecule binders, primary screen, biochemical, small-molecule microarray, 635 nm fluorescence (AID 1126); conditions: small-molecule microarray binding, fluorescence 635 nm; higher = more signal;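 note: printed compound slides probed with Chrdl2 protein at 4 µg/mL for 1 h at 4 C; score merges 667 nm emission intensity with signal to noise over three replicate slides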
[10] = target: Concanavalin-A (Canavalia ensiformis) (UniProt P02866); assay: ConA small-molecule binders, primary screen, artefact control for SMM control protein annotation, biochemical, small-molecule microarray, Alexa647 label, 635 nm (AID 1127); conditions: ConA-A647 binding fluorescence, higher = more signal;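 note: z combines 667 nm emission intensity with signal-to-noise across three replicate slides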
Sequence of Concanavalin-A (Canavalia ensiformis) (P02866 whole entry, looked up): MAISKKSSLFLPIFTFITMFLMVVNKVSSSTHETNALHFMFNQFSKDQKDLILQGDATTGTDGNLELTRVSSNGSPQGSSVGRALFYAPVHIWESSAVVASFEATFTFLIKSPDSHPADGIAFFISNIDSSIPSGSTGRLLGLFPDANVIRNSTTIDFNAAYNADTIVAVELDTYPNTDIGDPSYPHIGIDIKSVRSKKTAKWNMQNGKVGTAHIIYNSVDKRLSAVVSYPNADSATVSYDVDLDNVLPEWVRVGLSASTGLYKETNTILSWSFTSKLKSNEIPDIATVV

[11] = anti-His antibody binders, primary screen, artefact control for SMM control protein annotation, biochemical, small-molecule microarray, 635 nm fluorescence (AID 1128); conditions: anti-His Alexa647 antibody binding, higher = more signal;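 note: score merges feature fluorescence with signal-to-noise for each printed compound spot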
[12] = test system: Human papillomavirus type 1a E7 protein (residues 1-88); assay: HPV1a E7 small-molecule binders, primary screen, biochemical, small-molecule microarray, residues 1-88, 635 nm (AID 1129); conditions: small-molecule microarray binding, fluorescence 635 nm; higher = more signal
[13] = target: Focal adhesion kinase 1 (Homo sapiens) (UniProt Q05397); assay: small-molecule microarray binders of FAK, primary screen, biochemical, 635/667 nm fluorescence, BSA, DTT (AID 1130); conditions: PTK2 binding, 635 nm fluorescence, higher = more signal;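 note: composite of spot emission at 667 nm and signal to noise over triplicate slides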
Sequence of Focal adhesion kinase 1 (Homo sapiens) (Q05397 whole entry, looked up): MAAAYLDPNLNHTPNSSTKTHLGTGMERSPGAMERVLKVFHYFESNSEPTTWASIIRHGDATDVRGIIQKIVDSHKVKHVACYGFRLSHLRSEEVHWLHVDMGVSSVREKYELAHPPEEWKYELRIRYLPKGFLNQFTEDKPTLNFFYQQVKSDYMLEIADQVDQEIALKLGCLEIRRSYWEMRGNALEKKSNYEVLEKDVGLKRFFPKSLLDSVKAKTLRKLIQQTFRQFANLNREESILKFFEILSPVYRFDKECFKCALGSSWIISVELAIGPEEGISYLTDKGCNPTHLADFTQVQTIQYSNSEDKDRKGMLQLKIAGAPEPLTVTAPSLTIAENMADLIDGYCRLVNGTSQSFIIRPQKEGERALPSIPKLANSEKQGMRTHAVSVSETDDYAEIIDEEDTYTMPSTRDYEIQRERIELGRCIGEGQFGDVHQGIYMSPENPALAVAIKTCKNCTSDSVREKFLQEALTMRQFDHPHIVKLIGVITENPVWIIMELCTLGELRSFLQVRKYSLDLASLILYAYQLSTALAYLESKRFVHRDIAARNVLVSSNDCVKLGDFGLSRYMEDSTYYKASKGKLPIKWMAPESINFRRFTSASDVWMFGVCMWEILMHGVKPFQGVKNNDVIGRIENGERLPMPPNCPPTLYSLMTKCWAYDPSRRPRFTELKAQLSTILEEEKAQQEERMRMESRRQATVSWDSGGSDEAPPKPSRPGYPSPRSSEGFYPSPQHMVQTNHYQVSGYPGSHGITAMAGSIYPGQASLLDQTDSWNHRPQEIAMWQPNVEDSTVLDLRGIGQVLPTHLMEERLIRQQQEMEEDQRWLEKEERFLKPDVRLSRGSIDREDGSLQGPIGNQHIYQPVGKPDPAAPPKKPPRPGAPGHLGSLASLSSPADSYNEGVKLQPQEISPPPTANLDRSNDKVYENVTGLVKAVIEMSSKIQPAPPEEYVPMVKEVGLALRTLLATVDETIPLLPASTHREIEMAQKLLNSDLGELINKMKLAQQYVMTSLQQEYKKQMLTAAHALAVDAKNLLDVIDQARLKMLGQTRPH

[14] = test system: Fibrinogen (Alexa647-labelled); assay: fibrinogen binders on compound microarrays, profiling panel, artefact control for SMM control-protein annotation, biochemical, small-molecule microarray, 635/667 nm fluorescence (AID 1131); conditions: fibrinogen-A647 binding fluorescence, higher = more signal;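 note: z-score merges 667 nm fluorescence with per-spot signal-to-noise over triplicate slides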
[15] = target: Follistatin (Homo sapiens) (UniProt P19883); assay: follistatin binders on small-molecule microarrays, primary screen, biochemical, small-molecule microarray, 635/667 nm fluorescence (AID 1132); conditions: FST binding, 635 nm fluorescence, higher = more signal
Sequence of Follistatin (Homo sapiens) (P19883 whole entry, looked up): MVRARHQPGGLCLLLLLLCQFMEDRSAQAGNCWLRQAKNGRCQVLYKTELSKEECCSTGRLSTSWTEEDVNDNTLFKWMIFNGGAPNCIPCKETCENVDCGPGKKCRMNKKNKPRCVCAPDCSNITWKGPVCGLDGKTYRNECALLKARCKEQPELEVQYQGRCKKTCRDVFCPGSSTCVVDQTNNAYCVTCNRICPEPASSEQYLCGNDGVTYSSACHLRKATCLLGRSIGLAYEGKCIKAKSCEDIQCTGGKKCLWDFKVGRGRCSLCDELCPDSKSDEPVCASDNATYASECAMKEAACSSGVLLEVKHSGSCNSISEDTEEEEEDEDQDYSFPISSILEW

[16] = target: Fibroblast growth factor 2 (Homo sapiens) (UniProt P09038); assay: FGF2 binders on small-molecule microarrays, primary screen, biochemical, small-molecule microarray, 635/667 nm fluorescence (AID 1133); conditions: small-molecule microarray binding, FGF2, fluorescence 635/667; higher = more signal
Sequence of Fibroblast growth factor 2 (Homo sapiens) (P09038 whole entry, looked up): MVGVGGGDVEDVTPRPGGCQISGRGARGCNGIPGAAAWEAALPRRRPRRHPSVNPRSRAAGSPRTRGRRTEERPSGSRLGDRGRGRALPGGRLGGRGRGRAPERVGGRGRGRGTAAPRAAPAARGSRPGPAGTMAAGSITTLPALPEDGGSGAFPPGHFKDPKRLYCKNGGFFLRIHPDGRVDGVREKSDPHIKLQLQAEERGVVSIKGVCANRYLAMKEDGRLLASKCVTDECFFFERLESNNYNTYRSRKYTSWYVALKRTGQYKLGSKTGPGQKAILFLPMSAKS

[17] = mitochondrial membrane potential change in A549 cells, profiling panel, cell-based, JC-1 fluorescence, basal, 24 h, 100 nL (AID 1138); conditions: higher = more signal;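 note: A549 lung adenocarcinoma cells under basal conditions with no added stimulus; test concentration not given here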
[18] = test system: Lefty1; assay: Lefty1 binders on small-molecule microarrays, primary screen, biochemical, small-molecule microarray, 635/667 nm fluorescence (AID 1139); conditions: small-molecule microarray binding, fluorescence 635/667; higher = more signal
[19] = test system: wheat germ agglutinin (Triticum aestivum), Alexa647-labelled; assay: wheat germ agglutinin binders on compound microarrays, profiling panel, artefact control for SMM control-protein annotation, biochemical, small-molecule microarray, 635/667 nm fluorescence (AID 1140); conditions: WGA-A647 binding, 635 nm fluorescence, higher = more signal;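 note: score merges 667 nm feature emission with signal to noise over triplicate slides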
[20] = target: Luciferin 4-monooxygenase (Photinus pyralis) (UniProt P08659); assay: firefly luciferase enzyme inhibitors, primary screen, biochemical, luminescence, purified enzyme, 2006 set (AID 1141); conditions: SteadyGlo luminescence, 30 min, higher = more signal, called active from +8 up or from −8 down;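 note: cell-free assay with purified firefly luciferase at 100 ng per well in PBS; test concentration not given here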
Sequence of Luciferin 4-monooxygenase (Photinus pyralis) (P08659 whole entry, looked up): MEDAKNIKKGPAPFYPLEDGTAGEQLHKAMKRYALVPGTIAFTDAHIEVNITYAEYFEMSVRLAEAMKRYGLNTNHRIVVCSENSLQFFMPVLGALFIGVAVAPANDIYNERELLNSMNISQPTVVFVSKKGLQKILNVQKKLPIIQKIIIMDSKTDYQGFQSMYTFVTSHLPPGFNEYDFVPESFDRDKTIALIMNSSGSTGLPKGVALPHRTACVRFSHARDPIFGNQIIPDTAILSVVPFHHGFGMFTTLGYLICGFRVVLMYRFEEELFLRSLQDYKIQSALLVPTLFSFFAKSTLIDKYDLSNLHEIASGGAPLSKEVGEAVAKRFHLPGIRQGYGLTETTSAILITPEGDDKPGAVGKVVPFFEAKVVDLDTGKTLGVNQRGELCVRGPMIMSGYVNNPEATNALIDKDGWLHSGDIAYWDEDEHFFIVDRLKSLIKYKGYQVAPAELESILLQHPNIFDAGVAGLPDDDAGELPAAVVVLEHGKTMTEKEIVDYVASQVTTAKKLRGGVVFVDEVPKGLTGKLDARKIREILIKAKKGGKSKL

Sequence of Albumin (Bos taurus) (P02769 whole entry, looked up): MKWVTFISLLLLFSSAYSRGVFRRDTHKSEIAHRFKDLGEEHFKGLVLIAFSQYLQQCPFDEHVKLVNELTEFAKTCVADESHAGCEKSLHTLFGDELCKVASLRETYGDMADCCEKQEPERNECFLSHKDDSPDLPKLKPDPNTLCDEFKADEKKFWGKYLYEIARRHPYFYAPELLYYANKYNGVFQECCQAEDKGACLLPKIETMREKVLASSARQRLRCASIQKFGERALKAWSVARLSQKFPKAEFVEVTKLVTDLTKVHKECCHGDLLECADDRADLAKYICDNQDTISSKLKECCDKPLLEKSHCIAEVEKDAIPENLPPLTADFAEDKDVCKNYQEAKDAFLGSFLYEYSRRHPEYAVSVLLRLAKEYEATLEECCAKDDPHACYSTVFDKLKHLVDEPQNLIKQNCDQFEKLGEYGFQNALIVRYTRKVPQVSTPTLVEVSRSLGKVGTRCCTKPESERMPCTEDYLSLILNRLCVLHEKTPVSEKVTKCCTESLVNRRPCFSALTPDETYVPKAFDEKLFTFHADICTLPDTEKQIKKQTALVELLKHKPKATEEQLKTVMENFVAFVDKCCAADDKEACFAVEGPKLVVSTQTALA

| Compound | composite z-score [1] | composite Z-score [2] | composite z-score [3] | composite z-score [4] | composite z-score [5] | composite z-score [6] | composite z-score [7] | composite z-score [8] | composite z-score [9] | composite z-score [10] | composite z-score [11] | composite z-score [12] | composite z-score [13] | composite z-score [14] | composite z-score [15] | composite z-score [16] | z-score [17] | composite z-score [18] | composite z-score [19] | z-score [20] |
| --- | --- | --- | --- | --- | --- | --- | --- | --- | --- | --- | --- | --- | --- | --- | --- | --- | --- | --- | --- | --- |
| CC(C)(C)OC(=O)CC[C@@]1(C(=O)NCC(O)CO)N=C(c2ccc(OCCCO)cc2)O[C@@H]1c1ccccc1CN=[N+]=[N-] (stereo not given in full) | 0.347 | -0.0662 (inactive) | 0.0297 | 0.124 | 0.836 | 1.34 | 0.398 | 0.941 | 0.333 | 0.922 | 1.41 | 0.98 | 0.426 | 0.91 | 0.716 | 0.337 | 0.404 | -0.0839 | 0.299 | -1.78 (inactive) |
| COc1ccc([Si](C)(C)[C@@H]2[C@@H](CCO)O[C@]3(C(=O)N(Cc4cccc(NC(=O)[C@H](C)O)c4)c4ccccc43)[C@H]2C)cc1 | 0.6 | 0.234 (inactive) | -0.147 | -0.0984 | 0.51 | 1.61 | 0.523 | 1.31 | -0.083 | 1.01 | 1.76 | 1.2 | 0.642 | 0.694 | 0.393 | 0.957 | -1.52 | 0.486 | 0.743 | -0.355 (inactive) |
| COc1ccc([C@H]2OC[C@@H]3C[C@H](Cc4ccccc4)C(=O)N32)cc1 | -0.0141 | -0.397 (inactive) | 0.03 | -0.101 | -0.0065 | 0.0949 | -0.0729 | 0.0535 | 0.0962 | 0.512 | 0.606 | 0.358 | 0.0039 | 0.179 | 0.416 | 0.511 | 0.239 | 0.374 | 0.582 | -0.0539 (inactive) |
| CC(C)C(CO)N1C(=O)[C@@H]2[C@H]3C(=O)OCC=C[C@H]3OC23C=CCN(c2ccc(Cl)cc2)C(=O)[C@@H]13 (stereo not given in full) | -1.26 | -0.268 (inactive) | -0.171 | -0.117 | 0.839 | -0.372 | -0.364 | 0.0729 | -0.847 | -0.842 | -1.82 | -1.22 | -0.265 | -0.934 | -0.728 | -0.794 | 1.05 | -0.712 | -0.928 | -0.469 (inactive) |
| CCOc1cc(C(O)C2C=CC3C(=O)NC(=O)C3N2Nc2ccc(Cl)cc2Cl)ccc1O (stereo not given) | -0.671 | 0.568 (inactive) | -0.152 | -0.0601 | 0.797 | 1.23 | -0.587 | -1.94 | -0.157 | -0.915 | -0.254 | -0.537 | 0.725 | 0.332 | -0.403 | -0.744 | -0.262 | -1.33 | 0.235 | 0.445 (inactive) |
| C=CCC(OC(C)=O)[C@@H]1[C@@H](N(Cc2ccc(-c3ccccc3)cc2)C(=O)c2ccc(-c3ccccc3)cc2)c2cc(OCCCO)ccc2N1C(=O)c1ccc2ccccc2c1 (stereo not given in full) | -0.186 | -0.473 (inactive) | -0.0208 | -0.115 | 0.212 | 0.937 | -0.129 | 0.352 | 0.0949 | -0.38 | -0.162 | 0.0751 | -0.138 | -0.239 | 0.707 | -0.193 | 0.657 | 0.476 | -0.094 | -0.424 (inactive) |
| Cc1ccc(S[C@]2(C(=O)NCC(F)(F)F)CC(=O)N(Cc3cc(C(F)(F)F)cc(C(F)(F)F)c3)[C@@H]2c2ccc(CO)cc2)cc1 | -0.658 | -0.0775 (inactive) | -0.229 | -0.164 | 0.802 | -0.551 | -0.238 | -0.36 | -1.19 | -0.183 | 1.86 | -1.33 | -0.237 | -1.09 | -0.192 | -0.897 | 0.0304 | -0.126 | -0.744 | -0.46 (inactive) |
| CCCC=C(CCC)[C@@H](NC(=O)C(C)(C)C)c1ccc(C(=O)OC)cc1 | 0.991 | 0.29 (inactive) | 0.25 | 0.0199 | 0.441 | 2.76 | 0.103 | 0.622 | -0.91 | 0.869 | 0.933 | 1.01 | 0.451 | 0.972 | 0.156 | -0.764 | 2.85 | -0.947 | 0.995 | 1.91 (inactive) |
| CCCN1C(=O)[C@@]2(Cc3ccccc31)N=C(c1ccc(OCCCO)cc1)O[C@H]2c1ccccc1 | -0.324 | 0.953 (inactive) | 0.0916 | 0.0118 | 0.523 | 1.88 | 0.587 | 1.31 | 0.201 | 1.13 | 0.293 | 1.17 | 0.881 | 0.829 | 1.23 | 1.31 | 1.69 | 0.256 | 0.801 | -3.25 (inactive) |
| C=CCNC(=O)[C@@H]1[C@H]2C(=O)O[C@H](c3ccccc3)[C@H](c3ccccc3)N2[C@H](c2ccc(OCCO)cc2)[C@@]12C(=O)N(C(=O)OCCOC)c1ccc(C#Cc3ccc(OC)cc3)cc12 | 0.645 | -0.116 (inactive) | 0.182 | -0.151 | 0.402 | 1.39 | 0.78 | 1.3 | 0.151 | 1.14 | 0.81 | 1.16 | 0.066 | 0.785 | 1.27 | 0.93 | -1.41 | 0.901 | 0.939 | -0.728 (inactive) |

Source: PubChem BioAssay
